Only a sample is shown.
miR-122 inh: miR-122 suppressors via Renilla sensor increase, primary screen, cell-based, Huh7 psiCHECK-miR122, Renilla luciferase, single point; hit rate 0.14% among 340,000; AID 623901, 2012; 48 h; activation, % at 12.5 µM;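 active = mean activation of 30% or more, with every replicate also reaching 30%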;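 also: 0% = median of neutral control wells and 100% = median of positive control wells; higher luciferase signal means stronger suppression of miR-122 activity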
Numbers without * were called inactive.

Results for C[C@@H]1CN([C@H](C)CO)S(=O)(=O)c2ccc(-c3ccc(C(=O)N(C)C)cc3)cc2O[C@@H]1CN(C)C(=O)C1CCC1 ?
miR-122 inh: 43*

Results for C/C=C/c1cnc2c(c1)C(=O)N([C@H](C)CO)C[C@@H](C)[C@@H](CN(C)S(=O)(=O)c1ccc(C)cc1)O2 ?
miR-122 inh: 4

What do the screens show for `COc1ccc(-c2cnc3c(c2)C(=O)N([C@@H](C)CO)C[C@H](C)[C@H](CN(C)C(=O)C2CCOCC2)O3)cc1`?
miR-122 inh: -6

What do the screens show for `C[C@H](CO)N1C[C@H](C)[C@H](CN(C)Cc2ccncc2)Oc2ncc(-c3cncnc3)cc2C1=O`?
miR-122 inh: -6

What do the screens show for `CCOC(=O)CSc1nc2ccccc2c(=O)n1CC1CCC(C(=O)NCc2ccco2)CC1` (centres undefined)?
miR-122 inh: -138

Results for COCC(=O)Nc1ccc2c(c1)C(=O)N(C)[C@H]1CC[C@@H](CC(=O)O)O[C@H]1CO2 ?
miR-122 inh: -262

Results for CCC(=O)N(C)C[C@@H]1Oc2ncc(C#C[C@@H](C)O)cc2C(=O)N([C@H](C)CO)C[C@H]1C ?
miR-122 inh: -2

What do the screens show for `CN1C(=O)c2cc(NC(=O)Cc3ccccc3)ccc2OC[C@@H]2O[C@@H](CC(=O)NCc3ccc(Cl)cc3)CC[C@@H]21`?
miR-122 inh: -233

How did C[C@@H]1CN([C@H](C)CO)C(=O)c2cc(/C=C/c3ccccc3)cnc2O[C@H]1CN(C)C(=O)c1cccc(F)c1 do in these assays?
miR-122 inh: -14

What do the screens show for `CCn1c(SCC(=O)Nc2ccc(N3CCOCC3)cc2)nnc1-c1ccc(OC)cc1`?
miR-122 inh: -142

How did Cc1ccc(-c2ccc3c(c2)O[C@H](CN(C)Cc2cncnc2)[C@H](C)CN([C@@H](C)CO)S3(=O)=O)cc1 do in these assays?
miR-122 inh: 57*

Results for Clc1ccc2c(N/N=C/c3ccccc3Br)ccnc2c1 ?
miR-122 inh: 59*

How did CCCC#Cc1ccc2c(c1)O[C@H](CN(C)C(=O)c1cccnc1)[C@H](C)CN([C@@H](C)CO)S2(=O)=O do in these assays?
miR-122 inh: 12

Results for CC(C)NC(=O)N(C)C[C@@H]1Oc2cc(-c3ccccc3)ccc2S(=O)(=O)N([C@@H](C)CO)C[C@H]1C ?
miR-122 inh: -5

What do the screens show for `C[C@H](CO)N1C[C@H](C)[C@H](CN(C)CC2CC2)Oc2ncc(-c3cccc(C(=O)N(C)C)c3)cc2C1=O`?
miR-122 inh: 11

Results for COc1cccc(C#Cc2cnc3c(c2)C(=O)N([C@@H](C)CO)C[C@@H](C)[C@H](CN(C)C(=O)C2CCCCC2)O3)c1 ?
miR-122 inh: 5

Results for CCC(=O)Nc1ccc2c(c1)OC[C@H](C)N(CCC(F)(F)F)C[C@@H](C)[C@@H](OC)CN(C)C2=O ?
miR-122 inh: 1

How did C[C@@H]1CN([C@H](C)CO)C(=O)c2cc(-c3ccncc3)cnc2O[C@H]1CN(C)C(=O)Cc1cccnc1 do in these assays?
miR-122 inh: 1

How did C[C@H](O)C#Cc1cnc2c(c1)C(=O)N([C@@H](C)CO)C[C@H](C)[C@@H](CN(C)Cc1cncnc1)O2 do in these assays?
miR-122 inh: -6

How did C[C@H](CO)N1C[C@H](C)[C@H](CN(C)C(=O)c2cccc(F)c2)Oc2ncc(/C=C/c3ccccc3)cc2C1=O do in these assays?
miR-122 inh: -3

What do the screens show for `CCCNC(=O)C[C@@H]1CC[C@@H]2[C@H](COc3ccc(NS(=O)(=O)c4ccccc4C)cc3C(=O)N2C)O1`?
miR-122 inh: 67*

How did CCCNC(=O)Nc1ccc2c(c1)OC[C@H](C)N(C)C[C@H](C)[C@H](OC)CN(C)C2=O do in these assays?
miR-122 inh: -1

Results for CCC(=O)N(C)C[C@@H]1Oc2ncc(C#Cc3ccccc3OC)cc2C(=O)N([C@@H](C)CO)C[C@H]1C ?
miR-122 inh: 3

Results for C[C@@H]1CN([C@@H](C)CO)S(=O)(=O)c2ccc(-c3ccc(C(=O)N(C)C)cc3)cc2O[C@@H]1CN(C)C ?
miR-122 inh: 2

Results for CC(C)CC#Cc1cnc2c(c1)C(=O)N([C@H](C)CO)C[C@@H](C)[C@H](CN(C)C(=O)NC1CCCC1)O2 ?
miR-122 inh: -3

Results for C[C@@H]1CN([C@H](C)CO)C(=O)c2cc(C#Cc3cccnc3)cnc2O[C@@H]1CN(C)S(C)(=O)=O ?
miR-122 inh: -6

How did C/C=C/c1cnc2c(c1)C(=O)N([C@H](C)CO)C[C@H](C)[C@H](CN(C)C(=O)Nc1cccc(OC)c1)O2 do in these assays?
miR-122 inh: 11

Results for CC(C)N(C[C@@H]1N[C@@H](CO)[C@@H]1c1ccccc1)S(=O)(=O)c1ccccc1 ?
miR-122 inh: 67*

How did C/C=C/c1ccc2c(c1)O[C@@H](CN(C)C(=O)CC1CC1)[C@H](C)CN([C@@H](C)CO)S2(=O)=O do in these assays?
miR-122 inh: 5

Results for C[C@H](CO)N1C[C@H](C)[C@@H](CN(C)CC2CCOCC2)Oc2ncc(C#CCC3CCCC3)cc2C1=O ?
miR-122 inh: 0

How did CCC(=O)N(C)C[C@@H]1Oc2ncc(-c3cccc(OC)c3)cc2C(=O)N([C@H](C)CO)C[C@@H]1C do in these assays?
miR-122 inh: -29

How did COc1cccc(-c2ccc3c(c2)O[C@H](CN(C)Cc2cccnc2)[C@H](C)CN([C@H](C)CO)S3(=O)=O)c1 do in these assays?
miR-122 inh: 1

Results for C[C@@H]1CN([C@@H](C)CO)S(=O)(=O)c2ccc(C3=CCCCC3)cc2O[C@@H]1CN(C)C(=O)CC1CC1 ?
miR-122 inh: -3

How did COc1cccc(NC(=O)N(C)C[C@@H]2Oc3ncc(C#Cc4cccnc4)cc3C(=O)N([C@@H](C)CO)C[C@@H]2C)c1 do in these assays?
miR-122 inh: 8

How did COCC#Cc1cnc2c(c1)C(=O)N([C@H](C)CO)C[C@@H](C)[C@H](CN(C)C(=O)Nc1ccccc1OC)O2 do in these assays?
miR-122 inh: 2

Results for CO[C@@H]1CN(C)C(=O)c2cc(NC(=O)c3ccc(F)cc3)ccc2OC[C@H](C)N(C)C[C@@H]1C ?
miR-122 inh: -3

How did C[C@H](O)C#Cc1ccc2c(c1)O[C@@H](CN(C)C)[C@@H](C)CN([C@H](C)CO)S2(=O)=O do in these assays?
miR-122 inh: 3

How did C[C@H](CO)N1C[C@H](C)[C@@H](CN(C)C(=O)Nc2ccccc2F)Oc2ncc(/C=C/c3ccccc3)cc2C1=O do in these assays?
miR-122 inh: -9

What do the screens show for `C[C@H](CO)N1C[C@H](C)[C@H](CN(C)S(C)(=O)=O)Oc2cc(-c3ccccc3F)ccc2S1(=O)=O`?
miR-122 inh: 7

Results for CCC(=O)Nc1ccc2c(c1)OC[C@H](C)N(Cc1ccccc1F)C[C@@H](C)[C@H](OC)CN(C)C2=O ?
miR-122 inh: -1

What do the screens show for `CCCC(=O)Nc1ccc2c(c1)OC[C@@H](C)N(C)C[C@H](C)[C@H](OC)CN(C)C2=O`?
miR-122 inh: 1

How did CO[C@H]1CN(C)C(=O)c2cc(NC(=O)C3CCOCC3)ccc2OC[C@@H](C)N(C)C[C@@H]1C do in these assays?
miR-122 inh: -4

How did C/C=C/c1ccc2c(c1)O[C@@H](CN(C)C(=O)c1cccnc1)[C@H](C)CN([C@@H](C)CO)S2(=O)=O do in these assays?
miR-122 inh: -7

Results for Cc1ccc(S(=O)(=O)N(C)C[C@H]2Oc3ncc(C#CCC(C)C)cc3C(=O)N([C@H](C)CO)C[C@@H]2C)cc1 ?
miR-122 inh: -54
